Test results: PubChem BioAssay AID504920 (Johns Hopkins Ion Channel Center, 2011)
Unmarked numbers belong to inactive results.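 How the source made its calls: active means peak hERG channel inhibition above 30% at some tested dose, together with a fitted dose response curve; inactive means no hERG inhibition at any dose, or no curve.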

biological target: Voltage-gated inwardly rectifying potassium channel KCNH2 (Homo sapiens) (UniProt Q12809); assay: KCNH2 potassium channel blockade – FluxOR Tl flux, hERG-expressing cells, selectivity assay for KCNK9 inhibitor project, SAR follow-up (AID 504920); conditions: FluxOR thallium flux fluorescence; series mostly up to 30 µM; fluorescence ratio, lower = inhibition: at the top concentration
Sequence (Q12809 whole entry, looked up): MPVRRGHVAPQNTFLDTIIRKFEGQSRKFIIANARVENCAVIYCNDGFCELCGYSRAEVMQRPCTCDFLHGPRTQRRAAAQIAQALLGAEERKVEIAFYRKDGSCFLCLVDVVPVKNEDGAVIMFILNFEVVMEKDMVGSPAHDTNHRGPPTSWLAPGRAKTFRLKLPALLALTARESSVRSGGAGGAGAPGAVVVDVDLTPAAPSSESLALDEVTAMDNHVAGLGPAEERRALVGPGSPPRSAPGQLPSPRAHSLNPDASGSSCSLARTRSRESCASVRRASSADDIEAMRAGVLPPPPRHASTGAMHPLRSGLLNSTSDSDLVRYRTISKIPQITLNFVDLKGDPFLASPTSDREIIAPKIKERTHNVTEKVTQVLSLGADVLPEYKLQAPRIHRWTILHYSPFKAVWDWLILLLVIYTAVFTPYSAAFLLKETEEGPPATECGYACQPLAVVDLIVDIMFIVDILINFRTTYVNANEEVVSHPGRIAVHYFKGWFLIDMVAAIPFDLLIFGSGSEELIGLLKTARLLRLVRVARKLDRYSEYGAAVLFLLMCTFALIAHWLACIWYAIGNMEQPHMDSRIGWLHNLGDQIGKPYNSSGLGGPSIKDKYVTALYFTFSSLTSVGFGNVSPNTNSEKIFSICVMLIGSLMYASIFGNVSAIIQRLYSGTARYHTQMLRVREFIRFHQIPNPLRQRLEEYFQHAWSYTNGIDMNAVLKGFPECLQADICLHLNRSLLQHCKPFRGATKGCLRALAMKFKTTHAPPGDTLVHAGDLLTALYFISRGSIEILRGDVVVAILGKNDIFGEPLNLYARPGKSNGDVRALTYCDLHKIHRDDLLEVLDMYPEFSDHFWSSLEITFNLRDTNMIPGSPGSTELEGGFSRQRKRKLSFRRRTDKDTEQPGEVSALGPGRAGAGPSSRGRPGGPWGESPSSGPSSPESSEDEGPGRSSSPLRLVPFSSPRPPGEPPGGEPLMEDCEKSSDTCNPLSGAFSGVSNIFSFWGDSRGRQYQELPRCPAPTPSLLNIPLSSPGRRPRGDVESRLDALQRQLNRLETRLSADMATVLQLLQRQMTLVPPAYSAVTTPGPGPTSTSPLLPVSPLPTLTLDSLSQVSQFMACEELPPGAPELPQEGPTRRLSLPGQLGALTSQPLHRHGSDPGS

Structure (SMILES) | fluorescence ratio, lower = inhibition
Cc1cccc(NC(=O)c2cccc(NC(=O)c3ccccc3)c2)c1 | 0.4
Cc1cccc(C(=O)Nc2cccc(C(=O)Nc3ccccc3)c2)c1 | 0.362
Cc1cccc(NC(=O)c2ccccc2NC(=O)c2ccccc2)c1 | 0.494
Cc1cccc(C(=O)Nc2ccccc2C(=O)Nc2ccccc2)c1 | 0.274
Cc1cccc(C(=O)Nc2ccc(C(=O)Nc3ccccc3)cc2)c1 | 0.47
